# Laboratory results as given in publication PMC4336329 (PLoS ONE, 2015).
# Out of some 310,000 compounds screened, about 14,000 (4.5%) showed an effect of 50% or more. Effects have a minus sign here. Many of the other results were omitted from the sample, so strong results are more common in it than they were.
# Target: human ether-à-go-go-related gene (hERG) potassium channel (human, UniProt Q12809)
# Assay: primary screen, population patch clamp on CHO cells stably expressing hERG; higher = less effect of the substance
# 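Further: peak tail current of the secondary pulse compared with the same well before compound.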
# human ether-à-go-go-related gene (hERG) potassium channel, sequence (Q12809 whole entry, looked up): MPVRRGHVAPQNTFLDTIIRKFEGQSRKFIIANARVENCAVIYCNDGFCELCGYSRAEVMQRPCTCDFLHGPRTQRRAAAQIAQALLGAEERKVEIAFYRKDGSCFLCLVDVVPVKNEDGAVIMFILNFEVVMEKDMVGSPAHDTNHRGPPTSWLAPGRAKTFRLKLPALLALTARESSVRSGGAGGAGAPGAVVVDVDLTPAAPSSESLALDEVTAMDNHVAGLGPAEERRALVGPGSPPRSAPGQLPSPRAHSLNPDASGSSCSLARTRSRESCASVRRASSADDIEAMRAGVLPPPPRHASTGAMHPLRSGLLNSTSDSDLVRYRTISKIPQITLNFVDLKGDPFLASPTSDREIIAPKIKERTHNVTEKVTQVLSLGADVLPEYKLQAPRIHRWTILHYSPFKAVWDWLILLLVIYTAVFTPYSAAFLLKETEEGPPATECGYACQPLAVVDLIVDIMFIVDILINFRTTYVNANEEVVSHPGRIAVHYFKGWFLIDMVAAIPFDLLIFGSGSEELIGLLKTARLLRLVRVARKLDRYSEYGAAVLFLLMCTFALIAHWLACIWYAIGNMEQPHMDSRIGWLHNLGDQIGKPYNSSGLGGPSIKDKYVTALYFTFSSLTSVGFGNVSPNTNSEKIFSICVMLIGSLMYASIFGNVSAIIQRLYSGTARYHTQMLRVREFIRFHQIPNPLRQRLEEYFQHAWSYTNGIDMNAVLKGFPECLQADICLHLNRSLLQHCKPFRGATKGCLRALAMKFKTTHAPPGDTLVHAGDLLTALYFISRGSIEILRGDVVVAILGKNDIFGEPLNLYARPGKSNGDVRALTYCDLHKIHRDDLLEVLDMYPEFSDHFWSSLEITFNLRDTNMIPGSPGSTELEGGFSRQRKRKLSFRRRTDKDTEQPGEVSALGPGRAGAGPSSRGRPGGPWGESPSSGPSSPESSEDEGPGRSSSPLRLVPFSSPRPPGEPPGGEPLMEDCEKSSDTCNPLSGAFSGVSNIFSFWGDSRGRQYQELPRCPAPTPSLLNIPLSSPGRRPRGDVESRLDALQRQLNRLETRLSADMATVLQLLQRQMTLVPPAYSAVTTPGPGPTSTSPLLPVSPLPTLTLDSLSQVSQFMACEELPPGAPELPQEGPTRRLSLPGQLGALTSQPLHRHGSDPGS
row,SMILES,"hERG current change (%, negative = inhibition) at 10uM"
1,O=C(/C=C/c1ccc(Cl)cc1)N1CCOCC1,9.65%
2,CCC(CC)C(=O)Nc1cccc(/C(C)=N/NC(=O)c2ccccc2Cl)c1,6.73%
3,Cc1ccn2cc(CNC(=O)c3ccc(Br)o3)nc2c1,-38.6%
4,COc1cccc(CN(C)C(=O)c2ccc(OCC(=O)Nc3cccc(C(F)(F)F)c3)c(OC)c2)c1,-26.2%
5,O=[N+]([O-])c1cccc(S(=O)(=O)Nc2ccc(Cc3ccncc3)cc2)c1,-72.2%
6,CCn1c(NCc2ccco2)nc2ccccc21,2.38%
7,Cc1ccc(N2C(=O)C(CC(=O)Nc3cccc(F)c3)N(CCc3ccncc3)C2=O)cc1 (stereo not shown),-52.3%
8,CN(Cc1nc(-c2ccccc2)no1)C(=O)c1ccc2c(c1)OCO2,-20.5%
9,CCOCCNC(=O)c1ccc2c3c(cccc13)CC2,3.39%
10,Cc1cc(C)c2c3c(oc2n1)C(=O)N(c1cccc(Cl)c1)CC(=O)N3,1.82%
11,Cc1cccc(CSc2nc3nc(C)cc(C)n3n2)c1,-27.9%
12,CCOC(=O)Cc1csc(NC(=O)c2ccc(S(=O)(=O)N3CCOCC3)cc2)n1,-2.52%
13,Oc1ccc(Cl)cc1Nc1nc(NCC2CCCO2)c2ccccc2n1 (stereo not shown),23%
14,CCN(CC)CCNC(=O)c1ccc(Cl)c(S(=O)(=O)N2CCCCCC2)c1.Cl,-67.4%
15,CCOC(=O)NC1(C(F)(F)F)NC(=O)N(C2CCCCC2)C1=O (stereo not shown),-3.7%
16,O=C(N/N=C/c1c(O)ccc2ccccc12)c1cccnc1,7.7%
17,Cc1ccc(C(=O)N/C(=C/c2cccnc2)C(=O)NCc2ccco2)cc1,-41.7%
18,c1ccc2oc(C3=NNC(=NC4CC4)SC3)cc2c1,-58.5%
19,CCC1(c2ccccc2)NC(=O)N(CC(=O)Nc2cc(S(=O)(=O)N3CCCCC3)ccc2OC(C)C)C1=O (stereo not shown),-5.02%
20,COc1cc(-c2nnc(SC/C=C/c3ccccc3)n2N)cc(OC)c1OC,-3.66%
21,Clc1ccc2nnnc(-c3ccccc3)c2c1,-9.98%
22,COc1ccc(NC(=O)CN2C(=O)C(C)Oc3ccc(C)cc32)cc1 (stereo not shown),3.11%
23,O=C(Nc1ccc(F)c(Cl)c1)C1CCCN(C2=NS(=O)(=O)c3ccccc32)C1 (stereo not shown),-63%
24,CCCCc1ccc(S(=O)(=O)N2CCN(C(=O)c3ccco3)CC2)cc1,-66.5%
25,CCN(CC)CCN(C(=O)c1ccc2ccccc2c1)c1nc2cc3c(cc2s1)OCO3.Cl,-38.6%
26,COC(=O)c1ccc(/C=N/NS(=O)(=O)c2cc(C)ccc2C)cc1,-0.827%
27,O=C(CN1CCN(Cc2ccccc2Cl)CC1)N/N=C/c1ccco1,-21.8%
28,CCOC(=O)c1ccc(NC(=S)NC(=O)COc2ccccc2)cc1,11%

row,SMILES,"hERG current change (%, negative = inhibition) at 10uM"
1,CS(=O)(=O)c1nc(S(=O)(=O)c2ccc(Cl)cc2)c(N2CCC(O)CC2)s1,-13.9%
2,COc1ccc(NC(=S)N(CCCN2CCCC2)Cc2ccco2)cc1,-39.4%
3,Cc1cc(OCC(=O)N2CCN(c3ccccn3)CC2)cc(C)c1Br,-32.3%
4,CN(CC(=O)N1CCCCCC1)S(=O)(=O)c1ccc(Br)s1,-9.92%
5,Cc1ccc(C(O)(C(=O)NNc2ccc3ccccc3[nH+]2)c2ccc(C)cc2)cc1.[Cl-],12.9%
6,CC1(C)CC2CC(C)(CN2C(=O)COC(=O)CNC(=O)c2ccc(Cl)c(Cl)c2)C1 (stereo not shown),-20.9%
7,CCc1ccc(NC(=O)C2CCC(CNC(=O)[C@@H]3Cc4ccccc4CN3)CC2)cc1 (stereo partly shown),4.23%
8,Cc1cc(=O)n(C)c(=O)n1CCCCCOc1cccc([N+](=O)[O-])c1,-57.9%
9,COc1ccc2[nH]c(CN3CCN(CCC(C)C)C(CCO)C3)c(C)c2c1 (stereo not shown),23.5%
10,Cn1cnc(S(=O)(=O)NC2CCN(Cc3c(F)cccc3Cl)CC2)c1,-18.6%
11,CCOC(=O)C1Sc2[nH]c(=O)sc2C(c2ccc(Cl)cc2)C1C(=O)OCC (stereo not shown),-1.1%
12,COc1ccc(C(CNC(=O)C(=O)Nc2ccc3c(c2)OCCO3)N2CCN(C)CC2)cc1 (stereo not shown),-45.1%
13,O=c1[nH]nc(-c2ccc(NCCCO)c([N+](=O)[O-])c2)c2ccccc12,-9.98%
14,COc1cccc(OCC(O)CN2CCC(Cc3ccccc3)CC2)c1.Cl (stereo not shown),-70.4%
15,COc1ccc(NC(=O)NCCN2CCN(c3cc(OC)ccc3OC)CC2)cc1,-2.75%
16,N#Cc1ccc(CN2CCN(C(=O)c3cn(Cc4ccccc4)nc3-c3cccnc3)CC2)cc1,-72.9%
17,CSc1cccc(CN2CCC(Oc3cccc(C(=O)N4CCCC4)c3)CC2)c1,-44.4%
18,COC(C(=O)Nc1cccc([N+](=O)[O-])c1)c1ccccc1 (stereo not shown),1.56%
19,COc1cc2c(cc1OC)C(C)N(C(=O)Nc1ccc(F)cc1)CC2 (stereo not shown),10.6%
20,CCOC(=O)N1CCC(NC(=O)c2cc3cc4cc(OC)ccc4nc3o2)CC1,-16.2%
21,CCn1cc(C(=O)OC)c(=O)c2cc(S(=O)(=O)N(C)C3CCCCC3)ccc21,-28.4%
22,O=C(CSCc1ccc([N+](=O)[O-])cc1)NC1CC2CCC1C2 (stereo not shown),-15.3%
23,CN(C(=O)CSc1nc2cc(C(=O)O)ccc2c(=O)n1Cc1ccccc1)C1CCS(=O)(=O)C1 (stereo not shown),37.8%
24,COc1ccc2nc(NC(=O)C(NS(=O)(=O)c3cccs3)C(C)C)sc2c1 (stereo not shown),8.73%
25,COC(=O)C1=C(C(=O)OC)[C@@H]2N(C)c3ccc(OC)cc3[C@@]23C[C@@H](C(=O)OC)N(C(=O)c2ccco2)C3=N1,-50.6%
26,CCN(CC)CCn1c2c(c(SCC(=O)Nc3nc4ccccc4s3)nc1=O)CCC2,-58.3%
27,COc1ccc(OCC(=O)N/N=C/c2ccncc2)cc1,17.9%
